Where “and” joins values, the source holds several entries; their conditions need not be identical. Equal entries are not always repeated. Out of some 300,000 compounds screened, about 3,300 (1.1%) were called active. Roughly 6% stayed inconclusive and do not appear here.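 The calls were made as follows: active = more than half of the replicate wells show a fall in the fluorescence ratio signal beyond about 16% (limit read from the data, passing the limit was not always enough); inconclusive = exactly half of the replicate wells pass the set limit; inactive = fewer than half of replicates pass the limit.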 Only a selection was taken, and actives are over-represented in it overall.
test system: Ran GTPase (GTP-bound) - importin-beta complex; assay: inhibitors of RanGTP-importin-beta interaction, primary screen, biochemical, FRET, CFP-Ran, YFP-importin-beta, homogeneous (AID 2216); conditions: cell-free CFP-Ran/YFP-importin-beta FRET ratio; stronger effect = higher value; concentration not given here;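 also: 0% = DMSO wells and 100% = Ran loaded with GDP instead of GTP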

inhibition, inactive:
COc1ccc(OC)c(S(=O)(=O)N2CCCC(C(=O)N3CCC(C(N)=O)CC3)C2)c1 (stereo unspecified) 6.32%
CS(=O)(=O)N(CC(=O)N1CCc2ccccc2C1)c1ccc(Br)cc1 0.322%
CCOc1ccc(NC(=O)[C@H](C)NC(=O)C2CC(=O)N(c3ccc(OC)cc3)C2)cc1 (stereo partly specified) 2.72%
O=C(N/N=C/c1cc(Br)c(O)c([N+](=O)[O-])c1)C(O)(c1ccccc1)c1ccccc1 -0.0435%
CCN(CC)c1ccc2oc(=O)c(C)nc2c1 -87.9%
CCCCN1C(=O)CCC(C(=O)O)C1c1ccc(OC)cc1 (stereo unspecified) -1.74%
O=C(NCC1CCCO1)c1cc2c([nH]c3ccccc32)c(-c2ccc(F)cc2)n1 (stereo unspecified) -5.32%
CCOC(=O)c1c(C)oc2ccc(OCC(=O)N(CC)CC)cc12 -3.75%
Cn1c(SCC(=O)c2ccc(F)cc2)nnc1-c1ccccn1 8.68%
COCCn1c(SC(C)C(=O)NC2CC2)nnc1-c1cccc(C)c1 (stereo unspecified) -0.425%
CCOc1ccc(CCNC(=O)COC(=O)C2CCN(c3ccc(C(F)(F)F)cn3)CC2)cc1OCC 0.153%
Cc1cc(O)c(Sc2ccccc2)c(=O)o1 -1.75%
COc1cccc(NC(C)=[N+](C)CCNS(=O)(=O)c2ccc(Cl)cc2)c1 -6.06%
Oc1ccc(N=Cc2sc3ccccc3c2Cl)cc1 5.46%
COc1cccc(COC(=O)C2CCN(S(=O)(=O)c3cccs3)CC2)c1OC 8.84%
O=C(NNC(=O)c1cccnc1)Nc1ccccc1 -0.622%
COC(=O)C1=C(C)N(C)C(=S)NC1c1ccccc1 (stereo unspecified) 4.45%
Cc1nc(-c2ccc(F)cc2)c(CC(=O)Nc2cc(S(=O)(=O)N3CCCCC3)ccc2C)s1 1.23%
Cn1c(NC(=O)c2ccccc2)nc2ccccc21 5.33%
CCOC(=O)c1ccccc1NC(=O)c1c(N)n(C)c(=O)[nH]c1=O -1.23%
Cc1ccnc(NC(=O)CNC(=O)c2ccccc2)c1 5.13%
O=C(COC(=O)/C=C/c1ccc(OC(F)F)cc1)NC1CCCCC1 -7.27%
Cc1ccn2c(=O)nc(SCC(=O)NCc3ccc4c(c3)OCO4)nc2c1 -2.18%
COc1ccc2oc(=O)c(C(=O)N3CCCC3)cc2c1 0.715%
O=C1CN(C(=O)COc2c(Cl)cccc2Cl)c2ccccc2N1 0.217%
Cc1cc(=O)oc2cc(NC(=O)C(C)Oc3ccccc3)ccc12 (stereo unspecified) 3.05%
COc1ccc(C2CC(c3cccs3)=NN2c2ccccc2)cc1 (stereo unspecified) 2.04%
Cc1ccc(C2=C/C(=C\c3cccnc3)C(=O)O2)cc1 8.88%
CCOC(=O)C1(Cc2ccccc2C)CCCN(C(=O)c2ccc(COC)o2)C1 (stereo unspecified) -3.09%
CCc1cccc(C)c1NC(=O)COC(=O)CNC(=O)c1cccs1 0.115%
COc1ccc(NC(=O)CN(C)C(=O)c2cc(-c3ccc(C)o3)nc3ccccc23)cc1 3.47%
CCOCCCNc1c(CC)c(C)c(C#N)c2nc3ccccc3n12 10.7%
COc1ccc(CCC(=O)c2ccc(OC)cc2)cc1 0.925%
CN(C)/C=C1\C=C(c2ccccc2)OC1=O -3.27%
COc1ccc(Cc2nnc(SCC(=O)Nc3ccc(C)c(Cl)c3)[nH]c2=O)cc1 -0.239%
CCCCn1c(N)c(N(CC)C(=O)c2ccc(N(C)S(=O)(=O)c3ccc(C)cc3)cc2)c(=O)[nH]c1=O -4.28%
O=C(CCNC(=O)c1ccc(Br)cc1)NCCCc1ccccc1 1.56%
N#C/C(=C\C1=C(N2CCOCC2)C(=C\c2ccccc2)/CC1)C(=O)Nc1ccccc1F -3.91%
Cc1ccc(NC(=O)CSCC(=O)Nc2sccc2C#N)cc1 -2.13%
CN(C)C(CNC(=O)c1cccc(S(=O)(=O)Nc2ccc(Br)cc2)c1)c1ccco1 (stereo unspecified) -0.145%
CCOc1ccccc1N(CC(=O)Nc1ccccc1C(=O)OC)S(C)(=O)=O 2.19%
CCC1Nc2ncnc(N3CCN(c4ccccc4)CC3)c2N(Cc2ccc(Cl)cc2)C1=O (stereo unspecified) 3.14%
O=C(NCCSc1ncc(-c2ccccc2)[nH]1)c1ccco1 3.47%
O=C(NCc1ccco1)c1cccn2c(=O)c3c4c(sc3nc12)CCCC4 -9.38%
CSCCC(NC(=O)c1ccco1)C(=O)Nc1cc(C)ccn1 (stereo unspecified) -2.09%
CCOC(=O)c1cccc(NS(=O)(=O)c2c(C(=O)N3CCCCCC3)c(C)n(C)c2C)c1 -0.759%
COc1ccccc1CCNS(=O)(=O)c1cc2c3c(c1)C(C)C(=O)N3CCC2 (stereo unspecified) 4.16%
Cc1ccc(Cn2c(=N)c(S(=O)(=O)c3ccc(C)cc3)cc3c(=O)n4ccccc4nc32)cc1 1.91%
COc1ccc(-c2cc(C(=O)Nc3ccccc3O)c3ccccc3n2)cc1 5.76%
CC(OC(=O)CNC(=O)c1ccc(Cl)c([N+](=O)[O-])c1)C(=O)NCc1ccco1 (stereo unspecified) 5.87%
CCOc1ccccc1NC(=O)c1cccnc1 -0.62%
CCCCn1c(N)c(N(CC(C)C)C(=O)CN(C)S(=O)(=O)c2ccc(F)cc2)c(=O)[nH]c1=O 6.85%
Oc1ccc(CN2CCN(c3ncccn3)CC2)cc1 -6.09%
CCC1(c2ccccc2)NC(=O)N(CC(=O)c2ccc3c(c2)OCO3)C1=O (stereo unspecified) 1.92%
O=C(NCc1ccncc1)c1ccc(NS(=O)(=O)c2cccc([N+](=O)[O-])c2)cc1 3.31%
Cc1sc2ncnc(N3CCC(C(=O)NNC(=O)c4ccc(F)cc4)CC3)c2c1C 0.666%
CCOC(=O)c1cccc(NC(=O)CN2C(=O)C3CC=CCC3C2=O)c1 (stereo unspecified) 3.31%
Cc1csc(NC(=O)CSc2nc(=O)cc(N)n2-c2ccc(F)cc2)n1 1.41%
O=C1CC2(CCCC2)Oc2ccc(Cl)cc21 -0.936%
Cc1cccc(Nc2nc(NCCO)nc(N3CCCC3)n2)c1 -0.666%
CCOc1ccccc1NC(=O)Cn1nnc(C(=O)NCc2cccs2)c1N 1.12%
Cc1sc2ncnc(N3CCC(C(=O)Nc4nc5ccc(Cl)cc5s4)CC3)c2c1C 2.82%
Cc1ccc(NC(=O)CN2CCc3ccccc3C2)cc1 -0.397%
Cc1cc(/C=C2/SC(=O)N(CC(=O)N3CCCC3)C2=O)c(C)n1C -0.395%
CCOC(=O)NC(=O)/C(C#N)=C\c1ccccc1 5.82%
CN1OC(COC(=O)c2ccc(Cl)cc2)CC1c1ccccc1 (stereo unspecified) 2.75%
COc1ccc(CCNC(=O)C(=O)NCC2CCNCC2)cc1OC 4.38%
Cc1onc(-c2ccccc2Cl)c1C(=O)N(Cc1ccc(N(C)C)cc1)C(C)C -1.47%
COc1ccc(NC(=O)CCC(=O)N2CCN(S(=O)(=O)c3ccc(C)cc3)CC2)c(OC)c1 2.41%
Cc1nc2ccccc2c2oc(C(=O)NCC3CCCO3)cc12 (stereo unspecified) 4.76%
CCc1ccc(C(=O)COC(=O)c2ccco2)cc1 -1.46%
CCOc1ccc(NS(=O)(=O)c2ccc(C(=O)NCC(c3ccccc3OC)N3CCCC3)cc2)cc1 (stereo unspecified) -3.36%
CC1Cc2cc(/C(O)=C3\C(=O)C(=O)N(CCN4CCOCC4)C3c3ccccc3F)ccc2O1 (stereo unspecified) 1.9%

inhibition, active:
O=c1cc(CN2CCN(S(=O)(=O)/C=C/c3ccccc3)CC2)c2ccc(O)cc2o1 21%
Cn1c(-c2ccc(C(=O)c3ccccc3)s2)nc2ccccc21 21.5%
COC(=O)Cc1ccc(Oc2ncc(C(F)(F)F)cc2Cl)cc1 106%
O=c1oc2cc(O)ccc2cc1-c1ccc(F)cc1 149%
COc1ccc(C2CC(c3cccs3)=NN2c2nc(C)c(C(C)=O)s2)cc1OC (stereo unspecified) 89.5%
CC(C)(C)OC(=O)NNc1c2ccccc2nc2ccccc12 45.2%
Cc1nc2ccccc2c2oc(C(=O)NCCCN3CCC(C)CC3)cc12 34.1%
CCn1c(=N)c(S(=O)(=O)c2ccc(F)cc2)cc2c(=O)n3ccccc3nc21 152%
CCN1C(=O)/C(=C2/Sc3ccccc3N2CCCS(=O)(=O)O)SC1=S 43.1% and 55.8%
CCOC(=O)c1c(C)oc2cc(Br)c(OCC(N)=O)cc12 19%
COc1ccc(OC)c2sc(NC(=O)C3COc4ccccc4O3)nc12 (stereo unspecified) 18.3%
CC(=O)N1CCc2c(sc(NC(=O)CCS(=O)(=O)c3ccc(C)cc3)c2C(N)=O)C1 32.8%
CN1CCN(c2cc(=O)n(-c3ccc(Cl)cc3)c(=O)[nH]2)CC1 31.4%
CCOC(=O)/C(C#N)=C/c1ccc(N2CCCCC2)cc1 91%
COc1ccc(C(=O)C[n+]2ccc(N)c(C)c2C)cc1 26.2%
COC(=O)C1=CN(Cc2ccc(OC)cc2)C=C(C(=O)OC)C1c1ccc(O)c(OC)c1 18.3%
CC(=O)c1cc(C#N)c(N2CC(C)OC(C)C2)nc1C (stereo unspecified) 25.3%
CC1(C)CC(=O)NC=C(c2ccccc2)C1 25.4%

Reference: PubChem BioAssay AID2216 (Broad Institute, 2009)
